Experiment [1] deals with zebrafish Estrogen Receptor (ER1), esr1 (gene 259252) (UniProt P57717). Nature of the experiment: ATG_zfER1_XSP2: Attagene TRANS-FACTORIAL Multi-Species (XSP2) HepG2 Assay for zebrafish Estrogen Receptor (ER1) (AID 2283816). The essentials: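 HepG2 cells transiently transfected with a GAL4-UAS reporter and a chimeric zebrafish ER1-Gal4 construct, dosed 24 h. Reporter mRNA quantified by RT-PCR, labelling, HpaI digestion and capillary electrophoresis, relative to DMSO.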

Experiment [2] has as its target chicken Estrogen Receptor (ERa), ESR1 (gene 396099) (UniProt P06212). In words: ATG_chERa_XSP2: Attagene TRANS-FACTORIAL Multi-Species (XSP2) HepG2 Assay for chicken Estrogen Receptor (ERa) (AID 2283817).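 Further: actives raise reporter signal above DMSO so AC50 reflects ER activation.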 The method in brief:
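HepG2 cells transiently transfected with multiplexed GAL4-UAS reporter units expressing chimeric chicken ERa-Gal4; 24 h compound exposure. Reporter mRNA measured by RT-PCR with 6-FAM labelling, HpaI digestion and capillary electrophoresis; gain-of-signal fitted versus DMSO.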

Experiment [3] deals with zebrafish Estrogen Receptor (ER2a), gene 317734. Nature of the experiment: ATG_zfER2a_XSP2: Attagene TRANS-FACTORIAL Multi-Species (XSP2) HepG2 Assay for zebrafish Estrogen Receptor (ER2a) (AID 2283818).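 Further: hits raise reporter mRNA so AC50 reflects activation of zebrafish ER2a.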 The method in brief: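 HepG2 cells transiently transfected with GAL4-UAS reporter units and chimeric zebrafish ER2a-Gal4, exposed 24 h; medium contains 3 nM 6-alpha-fluorotestosterone and 1.5 nM norgestrel. Reporter mRNA quantified by RT-PCR, HpaI digestion, capillary electrophoresis; gain versus DMSO.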

Experiment [4] relates to frog Estrogen Receptor (ER), gene 398734. In words: ATG_frER1_XSP2: Attagene TRANS-FACTORIAL Multi-Species (XSP2) HepG2 Assay for frog Estrogen Receptor (ER) (AID 2283821).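 Further: hits raise reporter mRNA above DMSO baseline so potency means agonist or activator.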 The method in brief:
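HepG2, transient MRTU transfection, chimeric NR-GAL4/UAS reporters; 24 h compound exposure, 24-well. Readout: reporter mRNA via RT-PCR + capillary electrophoresis, fluorescence. Positive fit vs DMSO baseline.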

Experiment [5] concerns zebrafish Estrogen Receptor (ER2b), gene 317733. In words: ATG_zfER2b_XSP2: Attagene TRANS-FACTORIAL Multi-Species (XSP2) HepG2 Assay for zebrafish Estrogen Receptor (ER2b) (AID 2283823).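 Further: fitted upward as reporter gain over DMSO so potency reflects activation.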 The essentials: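 Cells used were HepG2, transiently transfected with chimeric nuclear receptor-Gal4 reporter units. After 24 h of chemical treatment, reporter transcripts were amplified by RT-PCR, labelled and sized by capillary electrophoresis, with induction analysed relative to DMSO.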

A short description of experiment [6]: ATG_M_32_XSP2: Attagene TRANS-FACTORIAL Multi-Species (XSP2) HepG2 Assay for M19 Transcription Factor (Internal Marker) (AID 2283826). The essentials: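 Transfected HepG2 (multiplexed GAL4-UAS reporters), 24 h chemical exposure, 3 nM 6-alpha-fluorotestosterone + 1.5 nM norgestrel added. RNA → oligo(dT) RT → PCR → 6-FAM primer extension → HpaI cut → CE. Fitted upward vs DMSO.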

Experiment [7] deals with Peroxisome proliferator-activated receptor gamma (Homo sapiens) (UniProt P37231). In words: ATG_hPPARg_XSP2: Attagene TRANS-FACTORIAL Multi-Species (XSP2) HepG2 Assay for human Peroxisome Proliferator-activated Receptor gamma (PPARg) (AID 2283829).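 Further: actives raise reporter mRNA above DMSO so AC50 reflects PPARg activation.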 The method in brief: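 After transfecting HepG2 with GAL4-UAS reporter constructs, cells are dosed for 24 h; total RNA is reverse-transcribed, PCR-amplified, FAM-labeled, HpaI-digested and resolved by capillary electrophoresis. Activity is measured as mRNA induction relative to DMSO.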
Chain of Peroxisome proliferator-activated receptor gamma (Homo sapiens) (P37231 whole entry, looked up, the tested form may be a part): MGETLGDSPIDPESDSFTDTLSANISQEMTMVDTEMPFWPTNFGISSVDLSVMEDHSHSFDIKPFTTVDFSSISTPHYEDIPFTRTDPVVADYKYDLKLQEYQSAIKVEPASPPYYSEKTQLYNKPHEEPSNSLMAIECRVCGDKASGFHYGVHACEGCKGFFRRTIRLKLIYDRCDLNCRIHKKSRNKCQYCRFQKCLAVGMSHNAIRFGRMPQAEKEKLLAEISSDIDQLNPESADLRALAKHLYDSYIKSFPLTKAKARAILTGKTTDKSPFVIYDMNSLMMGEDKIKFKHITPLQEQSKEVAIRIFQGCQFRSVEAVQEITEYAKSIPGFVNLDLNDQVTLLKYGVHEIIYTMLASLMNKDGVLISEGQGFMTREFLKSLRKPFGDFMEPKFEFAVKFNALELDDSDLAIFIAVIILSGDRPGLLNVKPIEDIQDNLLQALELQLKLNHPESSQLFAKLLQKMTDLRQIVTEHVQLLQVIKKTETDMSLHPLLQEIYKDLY

Experiment [8] concerns the target mouse Peroxisome Proliferator-activated Receptor gamma (PPARg), Pparg (gene 19016) (UniProt P37238). Nature of the experiment: ATG_mPPARg_XSP2: Attagene TRANS-FACTORIAL Multi-Species (XSP2) HepG2 Assay for mouse Peroxisome Proliferator-activated Receptor gamma (PPARg) (AID 2283830).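 Further: hits are gains in reporter mRNA above DMSO so AC50 marks activation.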 The method in brief: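 HepG2 cells transiently transfected with GAL4-UAS reporter units for chimeric NR-Gal4 proteins including mouse PPARg, exposed 24 h; medium contained 3 nM 6-alpha-fluorotestosterone and 1.5 nM norgestrel. Reporter mRNA quantified by RT-PCR, HpaI digestion and capillary electrophoresis, vs DMSO.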

Experiment [9] has as its target Nuclear receptor subfamily 1 group I member 2 (Mus musculus) (UniProt O54915). Nature of the experiment: ATG_mPXR_XSP2: Attagene TRANS-FACTORIAL Multi-Species (XSP1) HepG2 Assay for mouse Pregnane X Receptor (PXR) (AID 2283831). The essentials:
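Reporter transcripts were quantified by RT-PCR, FAM primer extension, HpaI digestion and capillary electrophoresis after 24 h of chemical exposure in transiently transfected HepG2 cells carrying chimeric receptor-GAL4 constructs; DMSO served as baseline.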

Experiment [10] deals with zebrafish Thyroid Hormone Receptor alpha (TRa), thraa (gene 30670) (UniProt Q98867). In words: ATG_zfTRa_XSP2: Attagene TRANS-FACTORIAL Multi-Species (XSP1) HepG2 Assay for zebrafish Thyroid Hormone Receptor alpha (TRa) (AID 2283832).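 Further: actives raise zebrafish TRa-Gal4 reporter transcript above DMSO baseline.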 The method in brief: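 Chimeric receptor-Gal4 activity was assessed in transfected human liver HepG2 cells 24 h after dosing, using reporter transcript levels detected by RT-PCR and capillary electrophoresis. DMSO served as baseline.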
Chain of zebrafish Thyroid Hormone Receptor alpha (TRa), thraa (gene 30670) (Q98867 whole entry, looked up, the tested form may be a part): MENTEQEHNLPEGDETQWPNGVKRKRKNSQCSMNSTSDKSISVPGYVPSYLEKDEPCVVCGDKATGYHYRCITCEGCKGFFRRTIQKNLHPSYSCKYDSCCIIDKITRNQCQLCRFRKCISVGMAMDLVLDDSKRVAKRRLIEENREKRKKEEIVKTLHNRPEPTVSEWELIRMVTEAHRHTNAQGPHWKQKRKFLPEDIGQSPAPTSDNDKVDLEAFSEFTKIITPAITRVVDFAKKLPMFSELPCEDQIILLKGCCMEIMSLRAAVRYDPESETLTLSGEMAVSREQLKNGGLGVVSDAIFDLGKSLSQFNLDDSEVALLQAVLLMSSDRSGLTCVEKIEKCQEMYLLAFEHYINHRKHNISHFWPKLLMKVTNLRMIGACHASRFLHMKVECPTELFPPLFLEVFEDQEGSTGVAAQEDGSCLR

The test system of experiment [11] is zebrafish Peroxisome Proliferator-activated Receptor gamma (PPARg), gene 557037. In words: ATG_zfPPARg_XSP2: Attagene TRANS-FACTORIAL Multi-Species (XSP2) HepG2 Assay for zebrafish Peroxisome Proliferator-activated Receptor gamma (PPARg) (AID 2283833).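 Further: actives increase reporter signal over DMSO so AC50 reflects activation.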 The essentials: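 Multi-species TRANS format in HepG2, 24 h dosing; medium also contained 3 nM 6-alpha-fluorotestosterone and 1.5 nM norgestrel to stimulate androgen receptor. Zebrafish PPARg-GAL4 induced reporter mRNA was measured by RT-PCR/capillary electrophoresis.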

In experiment [12] the test system is turtle Thyroid Hormone Receptor, alpha (TRa), gene 101949057. Nature of the experiment: ATG_trTRa_XSP2: Attagene TRANS-FACTORIAL Multi-Species (XSP1) HepG2 Assay for turtle Thyroid Hormone Receptor, alpha (TRa) (AID 2283834).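 Further: hits raise reporter mRNA over the DMSO baseline so AC50 marks activators.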 The essentials:
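Transfection of HepG2 with multiple reporter transcription units, then chemical dosing for 24 h. Total RNA was reverse-transcribed, reporter sequences PCR-amplified and FAM-labelled, then sized by capillary electrophoresis. DMSO served as baseline.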

A short description of experiment [13]: ATG_M_61_XSP2: Attagene TRANS-FACTORIAL Multi-Species (XSP2) HepG2 Assay for M61 Transcription Factor (Internal Marker) (AID 2283835; active means hit-call score of the fitted dose curve at least 0.9, where 1 is the maximum; inactive means score below 0.9;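 further: active means a rise in signal above the DMSO baseline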). The method in brief:
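HepG2 cells transiently transfected with multiple GAL4-UAS reporter units; 3 nM 6-alpha-fluorotestosterone and 1.5 nM norgestrel present to stimulate androgen receptor. After 24 h compound exposure, reporter mRNA measured by RT-PCR and capillary electrophoresis fluorescence, gain-of-signal versus DMSO baseline.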

For experiment [14], the target named is zebrafish Thyroid Hormone Receptor beta (TRb), thrb (gene 30607) (UniProt Q9PVE4). Nature of the experiment: ATG_zfTRb_XSP2: Attagene TRANS-FACTORIAL Multi-Species (XSP1) HepG2 Assay for zebrafish Thyroid Hormone Receptor beta (TRb) (AID 2283836). The method in brief: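 Fluorescence of labelled reporter cDNA fragments, separated by capillary electrophoresis, gives mRNA induction from exogenous NR-Gal4 chimeras in transiently transfected HepG2 cells after 24 h dosing; 3 nM 6-alpha-fluorotestosterone and 1.5 nM norgestrel included in the run.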
Chain of zebrafish Thyroid Hormone Receptor beta (TRb), thrb (gene 30607) (Q9PVE4 whole entry, looked up, the tested form may be a part): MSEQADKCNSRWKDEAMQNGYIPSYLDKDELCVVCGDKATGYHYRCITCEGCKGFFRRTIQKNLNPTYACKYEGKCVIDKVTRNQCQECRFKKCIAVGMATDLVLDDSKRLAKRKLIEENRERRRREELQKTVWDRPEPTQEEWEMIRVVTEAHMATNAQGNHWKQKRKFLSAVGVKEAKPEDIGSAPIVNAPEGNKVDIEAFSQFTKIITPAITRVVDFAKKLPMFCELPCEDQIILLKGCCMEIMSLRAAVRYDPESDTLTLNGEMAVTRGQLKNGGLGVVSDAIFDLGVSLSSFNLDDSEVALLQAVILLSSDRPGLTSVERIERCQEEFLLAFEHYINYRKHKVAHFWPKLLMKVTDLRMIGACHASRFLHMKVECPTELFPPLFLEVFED

The subject of experiment [15] is frog Estrogen Receptor (ER2), gene 100174814. In words: ATG_frER2_XSP2: Attagene TRANS-FACTORIAL Multi-Species (XSP2) HepG2 Assay for frog Estrogen Receptor (ER2) (AID 2283828). The method in brief:
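Human liver HepG2, transient MRTU transfection (TRANS format, exogenous NR–Gal4). 24 h cpd exposure. Total RNA → RT → PCR → FAM label → HpaI cut → CE. Positive direction vs DMSO.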

Experiment [16] relates to zebrafish Androgen Receptor (AR), gene 100005148. Nature of the experiment: ATG_zfAR_XSP2: Attagene TRANS-FACTORIAL Multi-Species (XSP2) HepG2 Assay for zebrafish Androgen Receptor (AR) (AID 2283825).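 Further: hits raise reporter mRNA above DMSO so AC50 reflects agonist-type gain.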 The essentials:
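Zebrafish AR–GAL4 chimera transiently expressed with GAL4-UAS reporter in HepG2 cells, co-stimulated with 3 nM 6-alpha-fluorotestosterone and 1.5 nM norgestrel; 24 h dosing, reporter mRNA read by RT-PCR/capillary electrophoresis versus DMSO.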

Experiment [17] has as its system chicken Androgen Receptor (AR), gene 422165. In words: ATG_chAR_XSP2: Attagene TRANS-FACTORIAL Multi-Species (XSP2) HepG2 Assay for chicken Androgen Receptor (AR) (AID 2283819).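 Further: hits raise reporter mRNA above DMSO so potency is for activation.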 The essentials:
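HepG2 cells transiently transfected with chicken AR–GAL4 chimeric reporter constructs, stimulated with 3 nM 6-alpha-fluorotestosterone plus 1.5 nM norgestrel, dosed 24 h. Reporter mRNA quantified by RT-PCR and capillary electrophoresis; gain of signal fitted versus DMSO.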

Experiment [18] concerns turtle Androgen Receptor (AR), gene 101947425. In words: ATG_trAR_XSP2: Attagene TRANS-FACTORIAL Multi-Species (XSP2) HepG2 Assay for turtle Androgen Receptor (AR) (AID 2283815). The method in brief: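 HepG2 cells transiently transfected with GAL4-UAS reporter units for chimeric NR-Gal4 receptors; 24 h dosing in presence of 3 nM 6-alpha-fluorotestosterone and 1.5 nM norgestrel. Reporter mRNA by RT-PCR and capillary electrophoresis, gain of signal versus DMSO.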

Experiment [19] is described as follows: ATG_M_19_XSP2: Attagene TRANS-FACTORIAL Multi-Species (XSP2) HepG2 Assay for M32 Transcription Factor (Internal Marker) (AID 2283822). The method in brief:
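Internal background marker in a multi-species nuclear receptor TRANS panel: transfected HepG2 cells exposed 24 h, with 3 nM 6-alpha-fluorotestosterone and 1.5 nM norgestrel present. Readout is RT-PCR of reporter transcripts resolved by capillary electrophoresis, gain-of-signal versus DMSO.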

By AC50 is commonly meant the concentration at which the activity in the assay is half-maximal.

Inconclusive results are not listed. Activity calls are given as the source filed them. How the source made its calls, unless noted: active means hit-call score of the fitted dose curve at least 0.9, where 1 is the maximum; inconclusive means response in the unintended direction; inactive means score below 0.9.

Chain of mouse Peroxisome Proliferator-activated Receptor gamma (PPARg), Pparg (gene 19016) (P37238 whole entry, looked up, the tested form may be a part): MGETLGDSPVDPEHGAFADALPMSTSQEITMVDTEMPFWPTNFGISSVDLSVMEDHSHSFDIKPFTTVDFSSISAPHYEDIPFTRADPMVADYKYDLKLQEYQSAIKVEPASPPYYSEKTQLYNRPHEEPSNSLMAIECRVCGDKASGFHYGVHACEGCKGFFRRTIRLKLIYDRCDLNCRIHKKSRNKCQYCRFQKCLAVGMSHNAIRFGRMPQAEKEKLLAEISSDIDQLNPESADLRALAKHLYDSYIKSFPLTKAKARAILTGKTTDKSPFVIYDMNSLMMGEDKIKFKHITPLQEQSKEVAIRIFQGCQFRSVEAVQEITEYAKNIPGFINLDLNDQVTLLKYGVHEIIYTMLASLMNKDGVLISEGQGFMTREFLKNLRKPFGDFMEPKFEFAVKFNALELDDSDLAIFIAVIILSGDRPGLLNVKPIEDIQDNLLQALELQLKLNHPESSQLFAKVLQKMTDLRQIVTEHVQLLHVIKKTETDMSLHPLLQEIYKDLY
Chain of Nuclear receptor subfamily 1 group I member 2 (Mus musculus) (O54915 whole entry, looked up, the tested form may be a part): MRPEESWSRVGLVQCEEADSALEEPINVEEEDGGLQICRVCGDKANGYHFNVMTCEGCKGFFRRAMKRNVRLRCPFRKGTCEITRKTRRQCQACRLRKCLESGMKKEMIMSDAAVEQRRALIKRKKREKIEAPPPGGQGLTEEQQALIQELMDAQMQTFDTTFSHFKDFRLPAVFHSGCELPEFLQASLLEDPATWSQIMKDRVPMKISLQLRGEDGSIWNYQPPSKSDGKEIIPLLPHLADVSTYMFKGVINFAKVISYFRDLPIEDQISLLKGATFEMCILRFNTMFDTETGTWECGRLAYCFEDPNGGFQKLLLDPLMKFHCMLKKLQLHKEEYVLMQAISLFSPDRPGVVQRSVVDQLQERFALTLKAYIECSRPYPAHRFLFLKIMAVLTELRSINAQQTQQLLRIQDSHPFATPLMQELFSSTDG
Chain of zebrafish Estrogen Receptor (ER1), esr1 (gene 259252) (P57717 whole entry, looked up, the tested form may be a part): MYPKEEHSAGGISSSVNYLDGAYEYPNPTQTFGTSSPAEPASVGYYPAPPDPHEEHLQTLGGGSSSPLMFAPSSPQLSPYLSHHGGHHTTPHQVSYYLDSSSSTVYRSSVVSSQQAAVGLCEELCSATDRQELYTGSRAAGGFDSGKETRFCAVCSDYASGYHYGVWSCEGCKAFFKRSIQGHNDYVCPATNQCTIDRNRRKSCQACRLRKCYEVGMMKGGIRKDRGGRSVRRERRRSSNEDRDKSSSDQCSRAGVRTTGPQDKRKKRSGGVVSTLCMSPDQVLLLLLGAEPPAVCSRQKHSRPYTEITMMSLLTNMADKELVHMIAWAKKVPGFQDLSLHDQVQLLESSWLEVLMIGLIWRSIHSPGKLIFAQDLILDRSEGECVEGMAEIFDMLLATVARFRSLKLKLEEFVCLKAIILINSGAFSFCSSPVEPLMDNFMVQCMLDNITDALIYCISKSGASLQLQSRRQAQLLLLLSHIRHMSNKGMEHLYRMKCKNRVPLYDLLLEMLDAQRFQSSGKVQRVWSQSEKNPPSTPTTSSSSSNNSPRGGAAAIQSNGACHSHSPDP
Chain of chicken Estrogen Receptor (ERa), ESR1 (gene 396099) (P06212 whole entry, looked up, the tested form may be a part): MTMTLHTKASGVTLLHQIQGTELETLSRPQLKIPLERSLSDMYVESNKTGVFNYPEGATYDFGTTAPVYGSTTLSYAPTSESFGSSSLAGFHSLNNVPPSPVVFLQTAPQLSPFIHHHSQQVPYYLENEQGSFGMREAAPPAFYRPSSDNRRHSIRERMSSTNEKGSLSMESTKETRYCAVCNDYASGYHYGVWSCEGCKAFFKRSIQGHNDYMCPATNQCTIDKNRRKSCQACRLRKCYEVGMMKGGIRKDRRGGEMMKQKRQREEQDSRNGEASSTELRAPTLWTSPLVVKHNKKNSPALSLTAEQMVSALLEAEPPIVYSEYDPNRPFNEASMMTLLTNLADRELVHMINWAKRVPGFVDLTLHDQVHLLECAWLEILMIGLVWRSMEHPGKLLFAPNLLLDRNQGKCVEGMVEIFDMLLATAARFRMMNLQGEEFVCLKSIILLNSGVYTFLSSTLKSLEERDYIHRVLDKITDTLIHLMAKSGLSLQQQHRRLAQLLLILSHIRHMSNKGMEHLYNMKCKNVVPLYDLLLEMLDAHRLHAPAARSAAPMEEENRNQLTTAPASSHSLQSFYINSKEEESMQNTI

Turning to `COC(=O)N(OC)c1ccccc1COc1ccn(-c2ccc(Cl)cc2)n1`, the result in [1], in [2], in experiment [3], in experiment [4], in [5] and in experiment [6] was inactive. Further, the compound was called inactive in experiment [10], in [11], in experiment [12], in experiment [13] and in [14]. The figures for the AC50 in [7], in experiment [8] and in [9] were 1.15 µM (active), 1.43 µM (active) and 2.7 µM (active), respectively.
`CCCCNC(=O)OCC#CI`: the compound was called inactive in [1], in [4], in experiment [6], in experiment [15], in [9] and in experiment [10]. Also, the compound was called inactive in experiment [11] and in [13]. Moreover, the AC50 in experiment [5] is 26.2 µM (active); in [7], 10.6 µM (active); in [8], 25.6 µM (active); in experiment [12], 25.5 µM (active).
As to `CO/C=C(/C(=O)OC)c1ccccc1Oc1cc(Oc2ccccc2C#N)ncn1`, the call in [5], in experiment [16], in [7], in experiment [10], in [11] and in experiment [12] was inactive. Moreover, the compound was called inactive in experiment [13] and in [14]. In addition, the AC50 in experiment [9] was 0.545 µM (active).
Consider `COc1ccc(C(c2ccc(OC)cc2)C(Cl)(Cl)Cl)cc1`, for which the AC50 in experiment [2] is 7.74 µM (active); in [4] it was 8.82 µM (active); in experiment [5], 8.65 µM (active); in experiment [15] it was 99.5 µM (active); in [9] it was 27.8 µM (active). Further, the compound was classed as inactive in experiment [3], in [17], in [6], in [7], in experiment [8] and in [10]. Further, the compound was called inactive in experiment [11], in experiment [12], in experiment [13] and in experiment [14].
With `CCCC1COC(Cn2cncn2)(c2ccc(Cl)cc2Cl)O1` (stereo unspecified), the compound was called inactive in [1], in experiment [6], in [11], in [12] and in [13]. For the same compound, the AC50 in experiment [2] was 3.88 µM (active); in experiment [4], 167 µM (active); in experiment [5], 39.5 µM (active); in experiment [15], 32.5 µM (active); in experiment [7], 67.2 µM (active); in experiment [8], 100 µM (active). In experiment [9], the half-maximal activity concentration (AC50) was 3.79 µM (active).
As for `CCOP(=S)(OCC)SCn1c(=O)oc2cc(Cl)ccc21`, the compound was classed as inactive in [1], in experiment [2], in [3], in [17], in experiment [4] and in [15]. In addition, the result in experiment [10], in experiment [11], in experiment [12], in experiment [13] and in experiment [14] was inactive. In addition, the AC50 was 31.8 µM (active) in experiment [5], 27.9 µM (active) in [7], 31.3 µM (active) in experiment [8] and 0.0321 µM (active) in [9].
In the case of `C#CCOS(=O)OC1CCCCC1Oc1ccc(C(C)(C)C)cc1` (stereo unspecified), the outcome in [18], in experiment [1], in [2], in [6], in [11] and in experiment [13] was inactive. The compound was classed as inactive in experiment [14]. Moreover, the AC50 in experiment [3] is 16.1 µM (active); in experiment [17] it was 4.55 µM (active); in [5], 100 µM (active); in experiment [7] it was 27.6 µM (active); in experiment [8] it was 38 µM (active); in experiment [9], 7.18 µM (active). In addition, the AC50 in experiment [10] was 163 µM (active).
Regarding `CCCCOC(=O)c1ccccc1C(=O)OCCCC`, the outcome in experiment [1], in experiment [3], in experiment [17], in experiment [19], in experiment [6] and in experiment [11] was inactive. Besides, the result in experiment [12] and in [14] was inactive. Moreover, the AC50 was 23 µM (active) in experiment [2]; 29 µM (active) in [4]; 79.3 µM (active) in [5]; 80.3 µM (active) in experiment [15]; 100 µM (active) in [7]; 100 µM (active) in [8]. Besides, in experiment [9], the AC50 is 14.4 µM (active).
